Experimental data as given in PubChem BioAssay (NCI).
Where “and” joins values, the source holds several entries; their conditions need not be identical. Equal entries are not always repeated. This is part of a sample that, as a whole, favours compounds with a hit. Of some 79,000 tested, about 15% had one in any assay. Unmarked numbers belong to inactive results. Calls of active or inactive are those of the source. No stated cut-off is given here; in the data, active means growth inhibition above about 70%; inactive means the rest.

Experiments:
[1] = NCI Yeast Anticancer Drug Screen. Data for the rad50 strain (AID 155);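 further: 0% = growth of vehicle-only cultures of the same strain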; conditions: S. cerevisiae rad50 strain growth inhibition; at 50.0 µM; active compounds read high
Procedure, shortened: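 A DNA repair-deficient yeast mutant serves as the test organism; compound-induced growth inhibition is calculated against vehicle-treated cells.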

[2] = NCI Yeast Anticancer Drug Screen. Data for the mec2-1 strain (AID 157); conditions: S. cerevisiae mec2-1 strain, at 50.0 µM, active compounds read high
Procedure, shortened: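 Cells of the genetically defined mec2-1 yeast strain are incubated with test compound. Inhibition of growth is calculated against vehicle-treated controls.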

[3] = NCI Yeast Anticancer Drug Screen. Data for the sgs1 mgt1 strain (AID 161);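 further: 0% = growth of cultures given vehicle only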; conditions: S. cerevisiae sgs1 mgt1 strain, at 50.0 µM, active compounds read high
Procedure, shortened: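 Mutant yeast exposed to compound; growth scored against vehicle-only wells.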

[4] = NCI Yeast Anticancer Drug Screen. Data for the cln2 rad14 strain (AID 165);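 further: 0% = growth equal to vehicle treated cultures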; conditions: S. cerevisiae cln2 rad14 strain, at 50.0 µM, active compounds read high
Procedure, shortened: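 The screen exposed genetically defined yeast (cln2 rad14) to test compounds and scored growth inhibition relative to vehicle-treated controls.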

[5] = NCI Yeast Anticancer Drug Screen. Data for the bub3 strain (AID 167); conditions: S. cerevisiae bub3 mutant strain, at 50.0 µM, active compounds read high
Procedure, shortened: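 Inhibition values come from growth of compound-treated mutant yeast normalised to vehicle-treated controls.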

[6] = NCI Yeast Anticancer Drug Screen. Data for the mlh1 rad18 strain (AID 175); conditions: S. cerevisiae mlh1 rad18 strain growth inhibition; at 50.0 µM; active compounds read high
Procedure, shortened: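 Compound-treated yeast growth, normalised to vehicle controls. Strain bears defined DNA repair mutations.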

SMILES	growth inhibition [1]	growth inhibition [2]	growth inhibition [3]	growth inhibition [4]	growth inhibition [5]	growth inhibition [6]
Cc1ccc(S(=O)(=O)N2CCCCCC2)cc1	10.8% and -9.2%	15.8% and -2.65%	-13.7% and -5.75%	1.6% and -7.75%	-6.7% and -2.85%	-10.6% and -0.45%
O=C(O)C(Cc1ccc(O)cc1)NS(=O)(=O)Cc1ccccc1 (configuration not stated)	-12.8% and 7.15%	-5.85% and 17.5%	-3.1% and 14.7%	0.4% and -22.2%	-55.3% and 19.9%	-19.1% and 3.8%
O=c1oc2c(O)c(O)cc3c(=O)oc4c(O)c(O)cc1c4c23	25.8% and 6.65%	18.6% and -20.1%	34.7% and -10.7%	19% and -8.75%	29% and -35.9%	-8.1% and -19.1%
O=c1[nH]c(SCc2ccccc2[N+](=O)[O-])nc2nc[nH]c12	-3.6% and -22.9%	-20.8% and 6.4%	-11.8% and -0.5%	-12.7% and 23.1%	-10.8% and -30%	-1.9% and -8.05%
Nc1ccc(O)c2c1C(=O)c1c(O)ccc(N)c1C2=O	59.8% and 13.4%	11.4% and -13.4%	16.4% and -0.55%	-16.1% and -0.65%	43.2% and 8.25%	42.1% and 11.8%
CCCCc1ccc(OC2OC(COC(C)=O)C(OC(C)=O)C(OC(C)=O)C2OC(C)=O)cc1 (configuration not stated)	-29.1% and -28.1%	-14.3% and 6.7%	-42.8% and -12.9%	-4.35% and 17.6%	-32.5% and -4.9%	-35.5% and -0.5%
Nc1ccc(CCc2ccc(N)cc2)cc1	2.95% and -24.4%	-6.85% and -19.4%	-34.4% and -18.4%	-48.5% and -20.8%	7.35% and -18.9%	12.2% and -8.65%
Nc1ncnc2c1ncn2C1(CO)OC(CO)C(O)C1O (configuration not stated)	13.7% and 3.2%	-9.1% and -6.15%	-13.9% and -0.2%	-0.65% and -23.2%	5% and 19.4%	11.2% and -1.25%
Nc1ccc(C(=O)O)c(O)c1	-8.6% and 15.1%	-7.4% and -2.45%	-4.15% and -14.9%	-40.9% and 1.75%	0.25% and -2.25%	-8.05% and 24.8%
OC1C(O)C2(c3ccccc3)OC1(c1ccccc1)c1ccccc12 (configuration not stated)	13.2% and 7.35%	-5.9% and -2.35%	-5.8% and -5.6%	4.35% and 2%	-0.25% and -1%	-13.5% and -9.9%
[Cl][Pr]([Cl])[Cl]	21.9% and 19.1%	-7.65% and 5.55%	-3.4% and 33.6%	1.6% and 19.1%	7.65% and 22.9%	1.4% and 42.2%
Nc1ncnc2c1nc(N1CCCCC1)n2C1OC(CO)C(O)C1O (configuration not stated)	27.9% and -5.55%	12.2% and -0.15%	9.9%	-38% and -43.2%	3.5% and -5.1%	2.6% and -7.85%
O=C(OC(=C(c1ccccc1)c1ccccc1)c1ccccc1)c1ccccc1	12.8% and -6.95%	-0.2% and -10.2%	-4.45% and 15.2%	-9.6% and -22.2%	-0.05% and 5.6%	11.2% and 20.4%
COc1cc([N+](=O)[O-])c(S(=O)(=O)O)cc1N	-7.95% and 30.1%	22.8% and 6.65%	-11.8% and -0.8%	-23.7% and 16.8%	7.2% and 16.3%	-0.75% and 38.9%
CC(C)c1ccc2c(c1)CC[C@H]1[C@](C)(C#N)CCC[C@]21C	1.1% and 0.25%	-20.8% and -11.4%	0.6% and -17.2%	-28.4% and -20.4%	1.25% and 13.2%	9.85% and 34.7%
O=C(O)C1CC[N-]CC1.O=C(O)C1CC[N-]CC1.[Cl][Pt+2][Cl]	14.8% and -3.75%	13.6% and -0.6%	24.4% and -1.25%	-5.25% and -42.3%	-5.8% and -2.85%	17.5% and 5.45%
COc1ccc(-c2cc(-c3ccco3)c(C#N)c(=O)n2C2OC(COC(C)=O)C(OC(C)=O)C(OC(C)=O)C2OC(C)=O)cc1 (configuration not stated)	8.3% and -23%	12.3% and 1.9%	23.9% and 4%	42.2% and 8.8%	16.8% and -2.2%	11.1% and -19.1%
CC(=O)Nc1cccc(N)c1	8.05% and 12.3%	-12% and 6.65%	0.35% and -3.95%	5.4% and -40.4%	5.1% and 0.7%	9.6% and -1.3%
CCCCCCCCCCCCCCCC[N+](C)(C)CCOC(C)=O	99.2% (active) and 99% (active)	99.5% (active)	99.5% (active)	98.9% (active) and 98.8% (active)	99.2% (active) and 99.3% (active)	99.5% (active) and 99.4% (active)
O=C(O)c1cc(N=C=S)ccc1-c1c2ccc(=O)cc-2oc2cc(O)ccc12	6.3% and 32.9%	3.7% and 31.5%	-4.85% and 15.3%	6% and 16.6%	-9.75% and -4.1%	4.95% and 45.9%
CC(C(=O)O)C(=O)O.[NH-]C1CCCCC1[NH-].[Pt+2]	8.5% and 16.2%	6.7% and 5.2%	-11.1% and -3.45%	11.2% and -0.05%	20.4% and 21.3%	32.3% and 34.4%
COC(=O)C(C)(C)O	-1.2% and 20.4%	8.2% and -28.9%	-4.15% and -12%	-26.9% and -75.2%	1.95% and -19.1%	3.1% and 1.55%
